97 compounds from ChEMBL document CHEMBL1201862, “PubChem BioAssay data set” (2004) can be followed below.

Several values for one entry are separate records, joined by “and”; a condition that tells them apart may be missing. Equal values may be shown once. The campaign covered roughly 400,000 compounds. About 2,100 (0.53%) were called active. Not shown: some 14% with an inconclusive outcome. The sample holds actives, similar compounds and a random draw of the others, so the mix is not that of the screen. The rule behind the calls is not given here.

In this experiment the target is Ataxin-2 (Homo sapiens) (UniProt Q99700). Description: qHTS for Inhibitors of ATXN expression. It counts as functional. On the technique in general: Quantitative high-throughput screening tests each substance at several concentrations.
Chain of Ataxin-2 (Homo sapiens) (Q99700 whole entry): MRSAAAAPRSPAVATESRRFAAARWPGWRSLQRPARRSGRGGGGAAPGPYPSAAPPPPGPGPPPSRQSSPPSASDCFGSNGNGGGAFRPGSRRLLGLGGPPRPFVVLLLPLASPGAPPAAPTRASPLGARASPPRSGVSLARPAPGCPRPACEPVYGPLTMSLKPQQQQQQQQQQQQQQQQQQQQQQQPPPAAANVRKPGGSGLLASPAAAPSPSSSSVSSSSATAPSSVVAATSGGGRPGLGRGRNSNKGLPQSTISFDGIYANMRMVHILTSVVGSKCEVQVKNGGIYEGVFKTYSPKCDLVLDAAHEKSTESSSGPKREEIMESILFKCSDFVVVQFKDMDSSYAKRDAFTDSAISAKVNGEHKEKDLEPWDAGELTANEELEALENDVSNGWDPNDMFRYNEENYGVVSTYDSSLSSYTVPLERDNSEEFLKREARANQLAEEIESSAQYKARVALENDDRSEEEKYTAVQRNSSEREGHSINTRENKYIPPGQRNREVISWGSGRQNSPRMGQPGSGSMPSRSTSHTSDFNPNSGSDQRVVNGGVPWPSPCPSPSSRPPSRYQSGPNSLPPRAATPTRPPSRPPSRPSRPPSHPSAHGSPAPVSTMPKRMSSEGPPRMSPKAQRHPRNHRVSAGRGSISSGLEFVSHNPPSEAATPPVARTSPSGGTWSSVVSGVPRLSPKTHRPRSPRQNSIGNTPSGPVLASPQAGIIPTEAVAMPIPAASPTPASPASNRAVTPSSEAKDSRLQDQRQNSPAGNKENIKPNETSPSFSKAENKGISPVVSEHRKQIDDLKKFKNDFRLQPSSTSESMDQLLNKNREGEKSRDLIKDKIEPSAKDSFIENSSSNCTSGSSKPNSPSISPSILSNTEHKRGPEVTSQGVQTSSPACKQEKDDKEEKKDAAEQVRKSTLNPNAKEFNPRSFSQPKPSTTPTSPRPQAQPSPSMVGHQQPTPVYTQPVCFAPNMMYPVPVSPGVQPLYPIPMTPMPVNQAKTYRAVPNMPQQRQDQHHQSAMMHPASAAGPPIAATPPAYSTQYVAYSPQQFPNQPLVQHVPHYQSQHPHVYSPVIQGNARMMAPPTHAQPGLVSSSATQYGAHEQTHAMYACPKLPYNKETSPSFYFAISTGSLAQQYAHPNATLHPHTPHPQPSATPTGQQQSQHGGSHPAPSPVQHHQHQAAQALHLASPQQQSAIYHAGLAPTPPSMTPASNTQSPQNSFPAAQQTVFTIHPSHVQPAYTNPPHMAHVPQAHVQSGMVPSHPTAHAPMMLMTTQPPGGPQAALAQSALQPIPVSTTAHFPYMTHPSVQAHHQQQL
With `COc1ccc(C(=O)/C=C/c2ccc(N(C)C)cc2)c(OC)c1`, the Potency result was “inactive”. As to `CC(NC(=O)OC(C)(C)C)C(=O)Oc1cc2oc(=O)cc(-c3ccccc3)c2cc1Cl` (configuration not stated), the Potency result is “inactive”. `CCN(CC)S(=O)(=O)c1ccc(N2CCCC2)c(NC(=O)Cc2cc(OC)c(OC)c(OC)c2)c1`: the Potency entry was “inactive”. Next, `Cc1cc(N2CCN(C)CC2)nc2ccc(NC(=O)Nc3ccccc3Br)cc12`: 39.8 µM (active). Next, `COC(=O)[C@]12CCCCC=C1N(Cc1ccc(Cl)cc1Cl)C(=O)[C@H](CC(=O)N1CCN(C(=O)C3CC3)CC1)C2`: 35.5 µM (active). Next, `O=CN(c1ccccc1)c1ccc2ccccc2c1`: “inactive”.

Turning to `COc1cccc(-c2ccc3c(N)c(C(=O)c4ccc(Cl)cc4)sc3n2)c1`, the Potency result was “inactive”. For the compound `Cc1ccc2nc(NCC(N)=O)nc(-c3ccccc3)c2c1`, the Potency entry was “inactive”.

For the compound `O=C(Cn1c(=O)c(=O)n(Cc2ccccc2)c2ccc(Cl)cc21)NCC1CCCO1` (configuration not stated), the Potency entry is “inactive”.

For `Fc1ccc(Br)cc1C1C=C(c2ccc(Br)cc2)Nc2nnnn21` (configuration not stated), the Potency result was “inactive”. Consider `O=S(=O)(Nc1ccc(Cl)cc1)c1ccc(N2CCOCC2)c(NC(=S)NC2CC2)c1`, for which the Potency entry was “inactive”. Next, `Cc1ccc(CNC(=O)c2c(Nc3c(C)cccc3C)sc(C(=O)c3ccccc3)c2N)cc1`: 39.8 µM (active); `COc1cccc(/C=N/NC(=O)c2cc3cc([N+](=O)[O-])ccc3s2)c1O`: 14.1 µM (active). In the case of `CC1=CC(=O)C=C/C1=C(/c1ccc(O)cc1C)c1ccccc1S(=O)(=O)O` it was “inactive”; in that of `COc1ccccc1[C@H]1C(c2cccc(Cl)c2)=NN(c2ccccc2)[C@@H]1CO`, “inactive”; in that of `O=C(CSc1ccc(-c2cccs2)nn1)Nc1ccccc1F`, “inactive”. In the case of `O=C1/C(=C/Nn2cnnc2)c2ccccc2C(=O)N1c1ccccc1` it was “inactive”; in that of `CC1=CC(=O)C(Sc2ccc(C)cc2)=CC1=O`, “inactive”.

Turning to `Oc1ccc(/C=C/c2ccc3ccccc3n2)cc1`, the Potency entry is “inactive”. As to `Cc1ccc(Nc2nc(Cl)c(C=O)s2)cc1Cl`, the Potency result was “inactive”.

For `CCc1c(C)c2cc3c(c(C)c2oc1=O)OCN(CCc1ccc(OC)c(OC)c1)C3`, the Potency result is “inactive”.

In the case of `CCOc1ccc2nc(O)c(CN(Cc3ccco3)C(CC)c3nnnn3Cc3ccccc3)cc2c1` (configuration not stated), the Potency was 20 µM (active).

Regarding `CCn1c2ccccc2c2cc(CN3CCOc4ccc(C(O)c5cccnc5)cc4C3)ccc21` (configuration not stated), the Potency was 31.6 µM (active).

As for `COCCCn1/c(=N/C(=O)c2ccncc2)c(C#N)cc2c(=O)n3cccc(C)c3nc21`, the Potency entry was “inactive”. As for `CSc1ccc2c(c1)C(N1CCN(C)CC1)Cc1ccccc1S2` (configuration not stated), the Potency is 22.4 µM (active) and 31.6 µM (active). Next, `Cc1ccccc1C(=O)NNc1ncnc2c1cnn2C`: “inactive”; `O=c1oc2c(CN3CCN(CCO)CC3)c(O)ccc2cc1-c1ccccn1`: “inactive”; `Clc1ncccc1OCc1ccccc1`: “inactive”. Next, `O=[N+]([O-])c1ccc(-c2nc(-c3ccncc3)no2)cc1`: “inactive”; `Cc1nc(-c2ccc(S(=O)(=O)Nc3cccc(S(N)(=O)=O)c3)s2)cs1`: “inactive”.

For `COc1ccc2c(-c3ccc(OCCN4CCCCC4)cc3)c(-c3ccccc3OC)sc2c1`, the Potency is 39.8 µM (active). Next, `Cc1c(C)n(Cc2ccccc2)c2ccc(C(=O)O)cc12`: “inactive”; `Cc1cccc(C2=NN(c3ccccc3)[C@@H](C(=O)N3CCOC3=O)[C@@H]2c2ccc(Cl)cc2)c1`: “inactive”. With `CCC(=O)Nc1c(C#N)c2nc3ccccc3nc2n1-c1ccc(C)cc1`, the Potency entry was “inactive”. Consider `Cc1cc(C)c2c(CC(=O)O)c(C)[nH]c2c1`, for which the Potency result is “inactive”. `COC(=O)c1c(NC(=O)c2ccc(S(=O)(=O)N3CC(C)OC(C)C3)cc2)sc2c1CCN(C)C2` (configuration not stated): the Potency result was “inactive”. Consider `C[N+]1(CN2C(=O)C3C4C=CC(C4)C3C2=O)CCCCC1` (configuration not stated), for which the Potency result was “inactive”. On to `CNc1c2cccc(C)c2nc2c(C(=O)NCCN(C)C)cccc12`, for which the Potency was 0.794 µM (active). As to `C#CCOc1ccc(C2C3=C(CCCC3=O)N(CC(=O)O)C3=C2C(=O)CCC3)cc1Br`, the Potency entry was “inactive”. With `O=C1C=CC(c2c[nH]c3ccccc23)CC1` (configuration not stated), the Potency was 35.5 µM (active).

On to `Cc1ccc(C)c(NC(=O)c2cc3ccccc3o2)c1`, for which the Potency entry was “inactive”. Next, `CCN(CC)c1ccc2cc(C(N)=O)c(=O)oc2c1`: “inactive”. As for `CC(Sc1ccccc1)C(=O)NN=C1CCCCCCC1` (configuration not stated), the Potency result is “inactive”. For `CC1CCN(c2ccc3c(c2)S(=O)(=O)c2ccccc2C3=O)CC1`, the Potency entry is “inactive”. Next, `CSCCC(NC(=O)/C(=C/c1ccc2c(c1)OCO2)NC(=O)c1cccc([N+](=O)[O-])c1)C(=O)O` (configuration not stated): “inactive”; `COCCNc1c2c(c(C#N)c3nc4ccccc4n13)CCCC2`: “inactive”. `O=C(COC(=O)c1ccc2ccccc2c1)NCCCc1ccccc1`: the Potency result is “inactive”. With `CCn1cc(C(=O)N2CCCC(N3CCN(c4cccc(C(F)(F)F)c4)CC3)C2)cn1` (configuration not stated), the Potency entry is “inactive”.

For the compound `COc1cccc(/C=N/NC(=O)c2cnn(-c3ccccc3)c2N)c1`, the Potency result is “inactive”. Next, `CCc1nnc(NS(=O)(=O)c2ccc(NC(=O)c3cccc(Cl)c3)cc2)s1`: “inactive”; `NC[C@H](Cc1ccccc1)NCCc1cc(C(F)(F)F)cc(C(F)(F)F)c1`: 39.8 µM (active). In the case of `C/C(=N\Nc1cccc(C(F)(F)F)c1)c1ccc(O)cc1` it was “inactive”; in that of `Fc1ccc(-[n+]2nc(Nc3ccccc3)sc2-c2c(Cl)cccc2Cl)cc1`, 20 µM (active).

For the compound `Cc1ccn2c(Nc3ccc(C(C)C)cc3)c(-c3cccnc3)nc2c1`, the Potency was 39.8 µM (active). Next, `CCOc1ccc(NS(=O)(=O)c2ccc(C(=O)NCC3CCCO3)cc2)cc1` (configuration not stated): “inactive”. Next, `Cc1cc(-c2nc(-c3ccncc3)no2)ccc1[N+](=O)[O-]`: “inactive”; `Cc1cc(C(=O)CN2C(=O)c3cccc(N)c3C2=O)c(C)n1Cc1cccs1`: “inactive”; `O=C(/C=C/c1cccc(Cl)c1)OCC(=O)c1ccc[nH]1`: “inactive”.

Regarding `CC(C)CCN1C(=O)C2(OCCCO2)c2cc(Cl)ccc21`, the Potency entry is “inactive”. Turning to `N=c1c2c(ncn1Cc1ccco1)Oc1ccc3ccccc3c1C2c1ccccc1` (configuration not stated), the Potency was 12.6 µM (active). As to `CC(C)OC(=O)CC(=O)CSc1nc2c(c(-c3cccs3)c1C#N)CCC2`, the Potency result is “inactive”.

`CSc1ccccc1NC(=O)c1cc(C2CC2)on1`: the Potency result is “inactive”. As to `CCOC(=O)c1c(NC(=O)c2ccc(S(=O)(=O)N3CCC(C)CC3)cc2)sc2c1CCN(C(C)C)C2`, the Potency result is “inactive”. As for `Cc1ccc(S(=O)(=O)N2CC3(O)CN(C(=O)OC(C)C)N(C(=O)OC(C)C)CC3(OC(=O)NCc3ccccc3)C2)cc1` (configuration not stated), the Potency was 22.4 µM (active). For the compound `COc1ccc(-c2ccc3[nH]c4c(c3c2)CCN2C[C@@H]([C@H](C)O)[C@@H](N(C)C(=O)Nc3cc(Cl)cc(Cl)c3)C[C@@H]42)cc1`, the Potency is 35.5 µM (active). Regarding `COc1ccc2sc(-c3ccc(N(C)C)cc3)c(C#CC(C)(C)O)c2c1`, the Potency entry is “inactive”. As to `COc1ccc(Nc2nc(N)c([N+](=O)[O-])c(NC3CCCCC3)n2)cc1`, the Potency was 31.6 µM (active).

In the case of `COc1cc(/C=N/Nc2ccccn2)cc(OC)c1O`, the Potency result was “inactive”. Next, `O=S1(=O)C=C(Sc2nnc(-c3ccccc3)o2)c2ccccc21`: 11.2 µM (active); `COc1ccc(CCN2C(=O)CC(C(N)=O)S/C2=N\c2ccccc2)cc1` (configuration not stated): “inactive”. Next, `CC(O)C(/N=C/C1=C(O)OC(C)(C)OC1=O)C(=O)O` (configuration not stated): “inactive”. Next, `COc1ccc(C2=CC(c3ccccc3Cl)n3nc(-c4ccc(Cl)cc4)nc3N2)cc1` (configuration not stated): “inactive”; `CC(=O)Oc1cc2oc(=O)cc(C)c2cc1OC(C)=O`: “inactive”.

Consider `O=C1c2cccc3c(O)ccc(c23)C(=O)N1Cc1ccccc1`, for which the Potency result was “inactive”. Next, `CC(NC1=NS(=O)(=O)c2ccccc21)C(=O)Nc1ccc(F)cc1Cl` (configuration not stated): “inactive”; `CS(=O)(=O)c1nc(-c2ccccc2)cc(-c2ccccc2)c1C#N`: 31.6 µM (active). Take `CCN(CC)c1ccc2cc(-c3nc4ccccc4n3C)c(=O)oc2c1`: the Potency entry is “inactive”.

In the case of `C=CCC[C@H](Cc1ccc(F)cc1)C(=O)OC[C@H](Cc1c[nH]c2ccccc12)NC(=O)[C@@H](CC=C)CC(=O)N(CCO)Cc1ccccc1`, the Potency was 22.4 µM (active). Next, `Cc1c(Br)c(=O)oc2c(Br)c(O)ccc12`: “inactive”. Next, `COc1cc(OC)cc(-c2sc3ccc(OC)cc3c2C#CC2(N)CCCCC2)c1`: 39.8 µM (active); `CCc1ccc2c(c1)/C(=C/C(=O)c1cccs1)C(=O)N2`: 20 µM (active). For the compound `Cn1c(N)c(C(=O)COC(=O)c2ccccc2C(=O)c2ccc(Cl)c([N+](=O)[O-])c2)c(=O)n(C)c1=O`, the Potency was 20 µM (active). With `CCCN(CCC)CCCN=C(S)Nc1ccc2nc3n(c(=O)c2c1)CCCCC3`, the Potency result is “inactive”. Next, `COc1ccccc1-n1c(N)c(C(=O)NCC2CCCO2)c2nc3ccccc3nc21` (configuration not stated): “inactive”; `CCN(CC)c1cc(C)c2cc(NC(=O)c3cccc(F)c3)ccc2n1`: 39.8 µM (active); `CCOc1ccccc1-n1c(N)c(C(=O)OC)c2nc3ccccc3nc21`: “inactive”. Next, `Cc1ccc2c(c1)-c1c(cnn1CC(=O)N(Cc1ccco1)C1CCCCC1)CO2`: 37.7 µM (active). In the case of `CCOC(=O)N1CCc2[nH]c3ccc(C)cc3c2C1` it was “inactive”; in that of `COc1ccc(/C=C(\C#N)c2nc3cc(C)ccc3[nH]2)cc1Oc1ccc(C(F)(F)F)cc1[N+](=O)[O-]`, 44.7 µM (active); in that of `COc1ccc(NC(=O)c2ccc(-c3ccc(-c4noc(C)n4)cc3C)cc2)cc1N1CCN(C)CC1`, 39.8 µM (active). On to `COC(=O)[C@]12CCCCC=C1N(CCC1=CCCCC1)C(=O)[C@H](CC(=O)NCc1cccc3ccccc13)C2`, for which the Potency is 25.1 µM (active). In the case of `O=S(=O)(CCSc1nc2ccccc2o1)c1nc2ccccc2s1` it was 15.8 µM (active); in that of `Cc1cc(C(=O)O)ccc1-c1ccc(/C=C2\NC(=O)N(Cc3ccccc3Cl)C2=O)o1`, “inactive”. Regarding `CCN(CC)c1cc(C)c2cc(NC(=O)/C=C/c3ccccc3Cl)ccc2n1`, the Potency is 28.2 µM (active).

Take `O=S(=O)(Nc1nc2ccccc2nc1Cl)c1ccc(Cl)cc1`: the Potency entry is “inactive”. In the case of `COc1cc(CC(=O)OCC(=O)N2CCCCC2C)cc(OC)c1OC` (configuration not stated) it was “inactive”.

As for `O=C(Nc1nccs1)c1cccnc1O`, the Potency result was “inactive”.
